About 79,000 compounds went through this panel and 15% of them were active in at least one assay; those are over-represented in the sample as a whole. Activity calls are given as the source filed them. Rule as the data show it: active = growth inhibition above about 70%; inactive = the rest.
What was measured:
[1] = NCI Yeast Anticancer Drug Screen. Data for the rad52 strain (AID 147);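 also: 0% = growth of vehicle-treated control cultures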; conditions: S. cerevisiae rad52 mutant growth inhibition, stronger effect = higher value
In short: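 Compounds are applied to a genetically defined yeast strain lacking normal DNA damage repair, and inhibition of growth is expressed relative to cultures given vehicle only.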

[2] = NCI Yeast Anticancer Drug Screen. Data for the wt1 strain (AID 149);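 also: 0% = growth of vehicle-treated wt1 cultures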; conditions: S. cerevisiae wt1 strain (SPY 50644) growth inhibition, stronger effect = higher value
In short: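 wt1 strain grown with compound or vehicle; inhibition taken from the growth difference.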

[3] = NCI Yeast Anticancer Drug Screen. Data for the rad50EPP+ strain (AID 151);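 also: 0% = growth of vehicle-treated control cultures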; conditions: S. cerevisiae rad50 mutant strain, stronger effect = higher value
In short: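 Compounds were applied to the rad50EPP+ yeast strain, which bears a defined DNA repair alteration, and growth inhibition was determined relative to vehicle-treated cultures.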

[4] = NCI Yeast Anticancer Drug Screen. Data for the mgt1 strain (AID 153); conditions: S. cerevisiae mgt1 mutant growth inhibition, stronger effect = higher value
In short: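 Strain: mgt1 yeast, one of a set carrying defined DNA damage repair or cell cycle control alterations. Compound-treated growth compared with vehicle.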

[5] = NCI Yeast Anticancer Drug Screen. Data for the rad50 strain (AID 155);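 also: 0% = growth of vehicle-only cultures of the same strain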; conditions: S. cerevisiae rad50 strain growth inhibition, stronger effect = higher value
In short: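 DNA repair mutant yeast, compound exposure, growth read-out; inhibition is taken relative to vehicle.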

[6] = NCI Yeast Anticancer Drug Screen. Data for the mec2-1 strain (AID 157); conditions: S. cerevisiae mec2-1 strain, stronger effect = higher value
In short: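 Strain: mec2-1 (DNA repair/cell cycle alteration). Compound exposure, then growth measured; inhibition expressed relative to vehicle.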

[7] = NCI Yeast Anticancer Drug Screen. Data for the rad14 strain (AID 159);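 also: 0% = growth of vehicle-treated control cultures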; conditions: S. cerevisiae rad14 strain growth inhibition, stronger effect = higher value
In short: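 DNA repair-defective yeast, compound-exposed; % growth inhibition derived by comparison with vehicle-treated controls.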

[8] = NCI Yeast Anticancer Drug Screen. Data for the sgs1 mgt1 strain (AID 161);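 also: 0% = growth of cultures given vehicle only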; conditions: S. cerevisiae sgs1 mgt1 strain, stronger effect = higher value
In short: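 Mutant yeast exposed to compound; growth scored against vehicle-only wells.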

[9] = NCI Yeast Anticancer Drug Screen. Data for the CLN2oe strain (AID 163);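 also: 0% = growth of vehicle-only control cultures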; conditions: S. cerevisiae CLN2oe strain, stronger effect = higher value
In short: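 Growth of a genetically modified yeast strain is measured after compound exposure and compared with cultures given vehicle alone.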

[10] = NCI Yeast Anticancer Drug Screen. Data for the cln2 rad14 strain (AID 165);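 also: 0% = growth equal to vehicle treated cultures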; conditions: S. cerevisiae cln2 rad14 strain, stronger effect = higher value
In short: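 Compounds are applied to the cln2 rad14 yeast strain, and growth is then compared with that of vehicle-treated cultures to give inhibition.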

[11] = NCI Yeast Anticancer Drug Screen. Data for the bub3 strain (AID 167); conditions: S. cerevisiae bub3 mutant strain, stronger effect = higher value
In short: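 In this screen, a yeast mutant lacking normal mitotic checkpoint function is challenged with compound. Relative growth versus vehicle gives the inhibition value.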

[12] = NCI Yeast Anticancer Drug Screen. Data for the wt2 strain (AID 169);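 also: 0% = growth of vehicle-treated yeast cultures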; conditions: S. cerevisiae wt2 strain growth inhibition, stronger effect = higher value
In short: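 This strain belongs to a panel of yeast strains with defined genetic alterations in DNA damage repair or cell cycle control. Compounds are applied, and growth inhibition is measured against vehicle-treated cultures.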

[13] = NCI Yeast Anticancer Drug Screen. Data for the mlh1 strain (AID 171);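 also: 0% = growth of vehicle-treated control cultures of the same strain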; conditions: S. cerevisiae mlh1 strain growth inhibition, stronger effect = higher value
In short: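 Growth of the mutant yeast strain after compound exposure, expressed as inhibition relative to vehicle-only controls.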

[14] = NCI Yeast Anticancer Drug Screen. Data for the sgs1 strain (AID 173);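 also: 0% = growth of vehicle-only control cultures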; conditions: S. cerevisiae sgs1 mutant, stronger effect = higher value
In short: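 Growth of a yeast strain bearing a defined genetic alteration is measured after compound treatment. Inhibition is expressed relative to vehicle-only controls.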

[15] = NCI Yeast Anticancer Drug Screen. Data for the mlh1 rad18 strain (AID 175); conditions: S. cerevisiae mlh1 rad18 strain growth inhibition, stronger effect = higher value
In short: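 Read-out is yeast growth inhibition, calculated against vehicle-only controls. The compound was applied to a strain engineered with DNA damage repair alterations.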

[16] = NCI Yeast Anticancer Drug Screen. Data for the rad18 strain (AID 177); conditions: S. cerevisiae rad18 mutant growth inhibition, stronger effect = higher value
In short: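 Growth of the mutant yeast strain after compound exposure, normalised to vehicle-only cultures.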

[17] = at 5.0 µM (retest, dose inferred, filed as 0.5)
[18] = at 50.0 µM (retest, dose inferred, filed as 5.0)

Measured: growth inhibition

CC(C)(CN1CCCCC1)C(=O)CC(SCCS(=O)(=O)O)c1ccc(Br)cc1 (stereo unspecified)
active: [5]; at 50.0 µM 73.8% | [11]; at 50.0 µM 74.7%
inactive: [1]; at 1.2 µM 1% | [1]; at 3.7 µM 6% | [1]; at 11.0 µM 9% | [1]; at 33.0 µM 22% | [1]; at 100.0 µM 54% | [2]; at 1.2 µM 3% | [2]; at 3.7 µM 6% | [2]; at 11.0 µM 9% | [2]; at 33.0 µM 11% | [2]; at 100.0 µM 24% | [3]; at 1.2 µM -2% | [3]; at 3.7 µM -4% | [3]; at 11.0 µM -4% | [3]; at 33.0 µM 0% | [3]; at 100.0 µM 14% | [4]; at 1.2 µM -1% | [4]; at 3.7 µM 0% | [4]; at 11.0 µM 8% | [4]; at 33.0 µM 21% | [4]; at 100.0 µM 59% | [5]; at 1.2 µM -2% | [5]; at 3.7 µM -5% | [5]; [17] 13% | [5]; at 11.0 µM -1% | [5]; at 33.0 µM 24% | [5]; [18] 32% | [5]; at 100.0 µM 50% | [6]; at 1.2 µM 1% | [6]; at 3.7 µM 6% | [6]; [17] -7% | [6]; at 11.0 µM 14% | [6]; at 33.0 µM 18% | [6]; [18] 11% | [6]; at 50.0 µM 52.9% | [6]; at 100.0 µM 36% | [7]; at 1.2 µM 6% | [7]; at 3.7 µM 19% | [7]; at 11.0 µM 42% | [7]; at 33.0 µM 39% | [7]; at 100.0 µM 51% | [8]; [17] 5% | [8]; [18] 4% | [8]; at 50.0 µM 68.5% | [9]; at 1.2 µM 2% | [9]; at 3.7 µM 4% | [9]; at 11.0 µM 13% | [9]; at 33.0 µM 25% | [9]; at 100.0 µM 33% | [10]; [17] 13% | [10]; [18] 26% | [10]; at 50.0 µM 56.7% | [11]; at 1.2 µM 1% | [11]; at 3.7 µM 6% | [11]; [17] -4% | [11]; at 11.0 µM 17% | [11]; at 33.0 µM 29% | [11]; [18] 56% | [11]; at 100.0 µM 61% | [12]; at 1.2 µM 1% | [12]; at 3.7 µM 3% | [12]; at 11.0 µM 11% | [12]; at 33.0 µM 24% | [12]; at 100.0 µM 46% | [13]; at 1.2 µM 3% | [13]; at 3.7 µM 6% | [13]; at 11.0 µM 17% | [13]; at 33.0 µM 26% | [13]; at 100.0 µM 52% | [14]; at 1.2 µM 2% | [14]; at 3.7 µM 11% | [14]; at 11.0 µM 28% | [14]; at 33.0 µM 42% | [14]; at 100.0 µM 62% | [15]; [17] 3% | [15]; [18] 21% | [15]; at 50.0 µM 65.2% | [16]; at 1.2 µM 2% | [16]; at 3.7 µM 15% | [16]; at 11.0 µM 29% | [16]; at 33.0 µM 25% | [16]; at 100.0 µM 55%

CC(=O)SCCC[Si](C)(C)CCCSC(C)=O
active: [8]; at 50.0 µM 70.8%
inactive: [1]; at 1.2 µM -1% | [1]; at 3.7 µM 2% | [1]; at 11.0 µM 7% | [1]; at 33.0 µM 28% | [1]; at 100.0 µM 53% | [2]; at 1.2 µM -3% | [2]; at 3.7 µM -5% | [2]; at 11.0 µM -7% | [2]; at 33.0 µM 4% | [2]; at 100.0 µM 31% | [3]; at 1.2 µM -3% | [3]; at 3.7 µM 2% | [3]; at 11.0 µM 12% | [3]; at 33.0 µM 11% | [3]; at 100.0 µM 20% | [4]; at 1.2 µM -4% | [4]; at 3.7 µM -4% | [4]; at 11.0 µM -5% | [4]; at 33.0 µM 7% | [4]; at 100.0 µM 39% | [5]; at 1.2 µM 1% | [5]; at 3.7 µM 2% | [5]; [17] -1% | [5]; at 11.0 µM 5% | [5]; at 33.0 µM 21% | [5]; [18] 51% | [5]; at 50.0 µM 55.2% | [5]; at 100.0 µM 44% | [6]; at 1.2 µM -3% | [6]; at 3.7 µM -3% | [6]; [17] -2% | [6]; at 11.0 µM -5% | [6]; at 33.0 µM 3% | [6]; [18] 46% | [6]; at 50.0 µM 53.6% | [6]; at 100.0 µM 35% | [7]; at 1.2 µM -3% | [7]; at 3.7 µM 0% | [7]; at 11.0 µM 0% | [7]; at 33.0 µM 14% | [7]; at 100.0 µM 39% | [8]; [17] 1% | [8]; [18] 63% | [9]; at 1.2 µM -4% | [9]; at 3.7 µM -6% | [9]; at 11.0 µM -7% | [9]; at 33.0 µM 13% | [9]; at 100.0 µM 48% | [10]; [17] -6% | [10]; [18] 54% | [10]; at 50.0 µM 39% | [11]; at 1.2 µM -1% | [11]; at 3.7 µM 3% | [11]; [17] 10% | [11]; at 11.0 µM 3% | [11]; at 33.0 µM 23% | [11]; [18] 61% | [11]; at 50.0 µM 65.7% | [11]; at 100.0 µM 47% | [12]; at 1.2 µM -1% | [12]; at 3.7 µM -9% | [12]; at 11.0 µM -6% | [12]; at 33.0 µM 5% | [12]; at 100.0 µM 33% | [13]; at 1.2 µM -4% | [13]; at 3.7 µM -3% | [13]; at 11.0 µM -2% | [13]; at 33.0 µM 21% | [13]; at 100.0 µM 51% | [14]; at 1.2 µM -2% | [14]; at 3.7 µM 22% | [14]; at 11.0 µM 4% | [14]; at 33.0 µM 29% | [14]; at 100.0 µM 48% | [15]; [17] -2% | [15]; [18] 58% | [15]; at 50.0 µM 64.7% | [16]; at 1.2 µM -5% | [16]; at 3.7 µM 1% | [16]; at 11.0 µM 3% | [16]; at 33.0 µM 19% | [16]; at 100.0 µM 51%
